Measurements: PubChem BioAssay AID1159580 (chemical genetic matrix, 2015)
Where “and” joins values, the source holds several entries; their conditions need not be identical. Equal values may be shown once. The whole screen tested about 5,500 compounds, of which about 2,000 (36%) were called active. Roughly 18% stayed inconclusive and do not appear here. Rule as the data show it: active = normalized growth mostly below about 0.91 (no sharp cut-off); inconclusive = no clear call, values can overlap the other calls; inactive = mostly above about 0.92. The list shows a part of the results.

Assay: chemical genetic growth profiling, strain panel (AID 1159580);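 also: tested at 20 µM; growth read once vehicle control cultures reached saturation at 30 °C; 1 = growth at the plate median or of vehicle wells; lower values mean less growth of the strain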
Details: S. cerevisiae deletion strains, growth OD

Measured: normalized growth

CCN(CC)CCOC(=O)C(c1ccccc1)c1ccccc1
inactive: locus YAL013W, strain DEP1, active compounds read low 0.982 | locus YAL021C, strain ccr4, active compounds read low 0.964 | locus YAL026C, strain drs2, active compounds read low 0.975 | locus YAL030W, strain snc1, active compounds read low 0.948 | locus YBL061C, strain skt5, active compounds read low 0.965 | locus YBR009C, strain hhf1, active compounds read low 0.99 | locus YBR021W, strain FUR4, active compounds read low 0.989 | locus YBR023C, strain chs3, active compounds read low 0.957 | locus YBR171W, strain sec66, active compounds read low 0.971 | locus YBR229C, strain ROT2, active compounds read low 1 | locus YBR231C, strain swc5, active compounds read low 0.967 | locus YBR279W, strain paf1, active compounds read low 0.971 | locus YCL011C, strain gbp2, active compounds read low 0.948 | locus YCL016C, strain dcc1, active compounds read low 0.987 | locus YCL029C, strain bik1, active compounds read low 0.979 | locus YCL069W, strain vba3, active compounds read low 0.976 | locus YCR088W, strain abp1, active compounds read low 0.968 | locus YDL005C, strain med2, active compounds read low 0.958 | locus YDL035C, strain GPR1, active compounds read low 0.988 | locus YDL040C, strain nat1, active compounds read low 0.972 | locus YDL074C, strain BRE1, active compounds read low 1.01 | locus YDL101C, strain DUN1, active compounds read low 0.995 | locus YDL134C, strain PPH21, active compounds read low 0.997 | locus YDL185W, strain tfp1, active compounds read low 0.96 | locus YDL192W, strain arf1, active compounds read low 0.989 | locus YDR001C, strain nth1, active compounds read low 0.964 | locus YDR069C, strain doa4, active compounds read low 0.936 | locus YDR101C, strain arx1, active compounds read low 1.01 | locus YDR137W, strain rgp1, active compounds read low 0.994 | locus YDR159W, strain sac3, active compounds read low 0.947 | locus YDR162C, strain NBP2, active compounds read low 0.961 | locus YDR195W, strain ref2 0.889 | locus YDR297W, strain sur2, active compounds read low 0.974 | locus YDR318W, strain mcm21, active compounds read low 0.986 | locus YDR334W, strain swr1, active compounds read low 0.943 | locus YDR335W, strain msn5, active compounds read low 0.976 | locus YDR388W, active compounds read low 1 | locus YDR392W, strain spt3, active compounds read low 1.01 | locus YDR502C, strain sam2, active compounds read low 1 | locus YEL003W, strain gim4, active compounds read low 0.972 | locus YEL037C, strain rad23, active compounds read low 0.973 | locus YEL061C, strain CIN8 (second series), active compounds read low 0.957 | locus YEL061C, strain CIN8, active compounds read low 0.987 | locus YER015W, strain faa2, active compounds read low 0.984 | locus YER016W, strain bim1, active compounds read low 0.976 | locus YER110C, active compounds read low 0.968 | locus YER111C, strain swi4, active compounds read low 0.957 | locus YER155C, strain BEM2 (second series), active compounds read low 0.951 | locus YER155C, strain BEM2, active compounds read low 1.01 | locus YER167W, strain BCK2, active compounds read low 0.993 | locus YFR010W, strain ubp6, active compounds read low 0.959 | locus YGL078C, strain dbp3, active compounds read low 0.987 | locus YGL086W, strain mad1, active compounds read low 0.995 | locus YGL167C, strain pmr1, active compounds read low 0.962 | locus YGL173C, strain kem1, active compounds read low 0.98 | locus YGL227W, strain vid30, active compounds read low 0.961 | locus YGL240W, strain doc1, active compounds read low 0.963 | locus YGL248W, strain PDE1, active compounds read low 1.01 | locus YGL253W, strain hxk2, active compounds read low 0.97 | locus YGR135W, strain pre9, active compounds read low 0.955 | locus YGR229C, strain SMI1, active compounds read low 0.979 | locus YGR252W, strain gcn5, active compounds read low 0.994 | locus YHR013C, strain ard1, active compounds read low 0.964 | locus YHR027C, strain rpn1, active compounds read low 0.971 | locus YHR030C, strain SLT2, active compounds read low 0.981 and 0.995 | locus YHR079C, strain IRE1 (second series), active compounds read low 0.99 | locus YHR079C, strain IRE1, active compounds read low 0.986 | locus YHR094C, strain hxt1, active compounds read low 0.993 | locus YHR129C, strain ARP1, active compounds read low 0.99 | locus YHR142W, strain chs7, active compounds read low 0.967 | locus YHR200W, strain rpn10, active compounds read low 0.975 | locus YIL066C, strain RNR3, active compounds read low 1 | locus YIL073C, strain SPO22, active compounds read low 0.935 | locus YIL125W, strain kgd1, active compounds read low 1 | locus YIR030C, strain dcg1, active compounds read low 0.987 | locus YJL092W, strain hpr5, active compounds read low 0.964 | locus YJL095W, strain BCK1 (second series), active compounds read low 0.973 | locus YJL095W, strain BCK1, active compounds read low 1.02 and 0.981 | locus YJL115W, strain asf1, active compounds read low 0.949 | locus YJL129C, strain trk1, active compounds read low 0.972 | locus YJL134W, strain LCB3, active compounds read low 0.989 | locus YJL154C, strain vps35, active compounds read low 0.959 | locus YJL164C, strain tpk1, active compounds read low 0.993 | locus YJL166W, strain qcr8, active compounds read low 0.958 | locus YJL168C, strain set2, active compounds read low 1 | locus YJL187C, strain SWE1 (second series), active compounds read low 1.01 | locus YJR043C, strain POL32, active compounds read low 0.998 | locus YJR066W, strain TOR1, active compounds read low 0.963 | locus YKL009W, strain mrt4, active compounds read low 0.959
